Compound activity: PubChem BioAssay, National Center for Advancing Translational Sciences (NCATS)
Hits are enriched below; roughly 17% of the tested compounds scored in any of these assays.
HT1080 IDH1KD tx: HT-1080 IDH1 knockdown cell toxicity (counter line); HT-1080 IDH1 knockdown viability, ATP luminescence, 48 h; 360,000 tested, 2% active; Potency, µM (doses to about 46.1 µM), for inactives: top-dose activity, negative = toxicity, usual class: cytotoxic;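 further: 0% = DMSO wells and -100% = cell-free medium wells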
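In this qHTS, HT-1080 cells depleted of IDH1 are exposed for 48 h at 37 °C to compound titrations. Toxicity is scored from CellTiter-Glo luminescence, with DMSO as full viability and medium alone as none.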
HepG2 tox: counter-screen for TGF-b inhibitors: cytotoxicity in HepG2 cells | HepG2 CAGA-GFP viability, ATP luminescence, 18 h | Potency, µM (titrated, usually from 46.1 µM), without a hit: top-dose activity change, negative = cytotoxicity, hits mostly cytotoxic | 410,000 tested, 0.76% active | AID 588856
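HepG2 CAGA-GFP cells (1000/well, DMEM with 1% FBS) received compound, then TGF-beta at 500 pg/mL final, and were incubated 18 hours at 37 degrees C. Viability was read by CellTiter-Glo luminescence. Media-only wells were set as complete cell-killing and DMSO as no toxicity.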
TGFb SMAD3 inh: blocks TGF-b signaling; HepG2 CAGA-GFP TGF-b/SMAD3 reporter, GFP fluorescence, 18 h; TGF-beta stimulated, 500 pg/mL final; Potency, µM (top dose mostly 46.1 µM), for the others: at the top dose activity, negative = inhibition, usual class: inhibitors; 410,000 tested, 1.2% active; AID 588855; further: on the % scale 0 is the no-effect control and ±100 the full control effect; nearly all actives have a fitted effect of over 65% in size
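Using HEPG2 CAGA-GFP reporter cells at 1000 cells/well, we pinned test compounds, stimulated with recombinant TGF-beta (500 pg/mL final) and measured total well GFP after 18 h.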
HT1080-NT tox: kills 2HG-producing HT-1080-NT fibrosarcoma cells; HT-1080-NT fibrosarcoma viability, CellTiter-Glo ATP luminescence, 48 h; Potency, µM (doses to about 46.1 µM), without a hit: at the top dose activity, negative = less viability, usual class: cytotoxic; 360,000 tested, 1.6% active;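 further: NT is the 2HG producing partner of a matched IDH1 knockdown line; 0% = DMSO-treated cells and -100% = media-only wells without cells; nearly all actives have a fitted effect of over 55% in size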
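HT-1080-NT; 750 cells/well; 5% FBS RPMI; 48 h compound, 37 degrees C; CellTiter-Glo luminescence; curve fitting and curve-class assignment.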
TDP1 cell noCPT: qHTS for Inhibitors of human tyrosyl-DNA phosphodiesterase 1 (TDP1): qHTS in cells in absence of CPT; DT40 Tdp1-/- hTDP1 cells, no CPT, ATP luminescence, 48 h; Potency, µM (series often up to 46.2 µM), for inactives: top-dose activity change, negative = growth inhibition, hits mostly inhibitors; 420,000 tested, 15% active; further: on the % scale 0 is the no-effect control and ±100 the full control effect; nearly all actives have a fitted effect of over 55% in size
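Growth of hTDP1-complemented DT40 Tdp1-knockout cells is measured by ATP luminescence after at least 48 hr compound exposure at 37 °C, with DMSO substituting for the 20 nM CPT used in the parallel screen.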
DT40 TDP1 CPT: growth inhibition of DT40 Tdp1-/-;hTDP1 cells with camptothecin (screen for TDP1 inhibitors); chicken DT40 Tdp1-/-;hTDP1 cells + 20 nM CPT, ATP luminescence, 48 h; 420,000 tested, 12% active; Potency, µM (highest dose often 46.2 µM), for inactives: top-dose activity change, negative = growth inhibition, hits mostly inhibitors; further: on the % scale 0 is the no-effect control and ±100 the full control effect; nearly all actives have a fitted effect of over 55% in size
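Chicken DT40 Tdp1-/- cells complemented with human TDP1, 400 cells/well, exposed to compounds plus 20 nM camptothecin for at least 48 h at 37 C; viability read as ATP content by CellTiter-Glo luminescence.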
Starred values were filed as active, the others as inactive; ? = inconclusive; . = no result given; [ ] = dose if it differs, or a comment. The call rests on the fitted dose curve; in most records, active means well fitted curve in the direction sought with a large enough effect; inconclusive means small, poorly fitted or top-dose-only effect, or another doubt; inactive means no such curve, though single readings can be large; an effect the other way counts as inactive or inconclusive. Potency means the concentration at half of the fitted maximal effect.

SMILES | HT1080 IDH1KD tx | HepG2 tox | TGFb SMAD3 inh | HT1080-NT tox | TDP1 cell noCPT | DT40 TDP1 CPT
Cc1ccn2c(=O)cc(COc3cccc(NC(=O)Nc4cccc(Cl)c4C)c3)nc2c1 | . | 1% | 1% | . | 23µM* | ?
COc1ccc2c(c1)OC(C)CN(CCNC(=O)c1cccc(N3CCNC3=O)c1)C2 (stereo not drawn) | . | . | . | . | -22% | 28%[9.04 µM]
CC(C)C[C@@H](CNC(=O)OC(C)(C)C)NC(=O)c1nc[nH]c1C(=O)N[C@@H](CC(C)C)C(=O)CNC[C@H](CC(C)C)NC(=O)c1nc[nH]c1C(=O)N[C@@H](Cc1c[nH]c2ccccc12)C(=O)OC(C)(C)C | -6% | -7% | -24% | ? | 18µM* | ?
CO[C@H]1C[C@@H]2CC[C@@H](C)[C@@](O)(O2)C(=O)C(=O)N2CCCC[C@H]2C(=O)OC([C@H](C)C[C@@H]2CC[C@@H](O)[C@H](OC)C2)CC(=O)[C@H](C)/C=C(\C)[C@@H](O)[C@@H](OC)C(=O)[C@H](C)C[C@H](C)/C=C/C=C/C=C/1C (stereo partly drawn) | . | . | . | . | 0.0092µM* | 0.01µM*
CCn1cc(S(=O)(=O)c2ccc(C)cc2C)c(=O)c2cc(F)c(N3CCCCC3)cc21 | . | -26% | ? | . | 23µM* | ?
Cc1ccc(NC(=S)NNC(=O)Nc2ccccc2)cc1 | 6% | 0% | ? | 3% | ? | ?
O=C1[C@H]2[C@@H](c3ccc(C(F)(F)F)cc3)N[C@]3(CCCN(Cc4ccccc4)C3=O)[C@H]2C(=O)N1Cc1ccccc1 | ? | -14% | -15% | -18% | 23µM* | 23µM*
COc1ccc(-c2cc(C(=O)N3CCN(S(=O)(=O)c4ccc(C)cc4)CC3)[nH]n2)cc1 | -6% | -2% | ? | 10% | ? | ?
CC(=O)Nc1ccc(S(=O)(=O)N[C@@H](C)C(=O)OCC(=O)c2ccc(C)cc2)cc1 | -1% | -1% | 1% | 1% | 5% | -5%
O=[N+]([O-])c1cc(-c2ccccc2)cc([N+](=O)[O-])c1O | ? | -21% | ? | 18µM* | 18µM* | ?
O=C(CCc1nc(-c2ccccc2)no1)NCc1ccccc1CN1CCOCC1 | 4% | -1% | -4% | 0% | ? | ?
CC(=O)c1cccc(NC(=O)C2CCCN2S(=O)(=O)c2cccc3cccnc23)c1 (stereo not drawn) | 0% | -8% | -9% | -9% | -28% | ?
O=C(COC(=O)c1ccccc1C(F)(F)F)NC(=O)NCc1ccco1 | 19% | 0% | -11% | 3% | -2% | 15%
COc1cc2nc(N3CCCN(C)CC3)nc(Nc3ccncc3)c2cc1OC | . | -4% | ? | . | 7.9µM* | 3.2µM*
S=C(NCCc1ccccc1)NC1CC1 | 23% | 2% | 8% | 12% | -17% | -8%
COc1ccc(CCNC(=O)CN2CCN(c3ccccc3Cl)CC2)cc1 | ? | -34% | ? | -22% | ? | -22%
CCN(CC)S(=O)(=O)c1ccc2c(c1)c(=O)c(C(=O)NCc1ccc(Cl)cc1)cn2C | . | -5% | ? | . | 9.2µM* | 10µM*
COc1ccccc1-n1cnc2c(c1=O)c1nc3ccccc3nc1n2-c1ccc(C)c(C)c1 | 27% | -2% | -1% | 20% | 18µM* | -77%
CCN1C(=O)[C@H]2[C@@H](c3ccc(C(F)(F)F)cc3)N[C@]3(CCCN(Cc4ccc(C)cc4)C3=O)[C@H]2C1=O | -5% | -28% | -4% | -9% | 16µM* | 13µM*
O=C(O)/C=C/c1cn(-c2ccccc2)nc1-c1cc2ccccc2o1 | -15% | -19% | -23% | -6% | ? | -16%
CCN(Cc1ccc(OC)c(F)c1)C(C)C(=O)Nc1ccc(S(=O)(=O)N2CCCC2)cc1 (stereo not drawn) | -7% | -4% | -3% | -11% | 21µM* | ?
COc1ccc2nc(N/C(N)=N/C(=S)Nc3cccc(C)c3)nc(C)c2c1 | -9% | -23% | -8% | -7% | 26µM* | ?
O=C(N/N=C1\CCCc2ccccc21)c1ccc([N+](=O)[O-])cc1Cl | ? | -56% | -11% | -27% | ? | ?
COc1ccccc1CNC(=O)CCc1c(C)nc2cc(-c3ccc(Cl)cc3)nn2c1C | . | -40% | -6% | . | -17% | -24%
COc1cc(NC(=O)c2ccc3oc(=O)c(S(=O)(=O)c4ccccc4)cc3c2)cc(OC)c1 | . | -17% | ? | . | -7% | -9%
SMILES | HT1080 IDH1KD tx | HepG2 tox | TGFb SMAD3 inh | HT1080-NT tox | TDP1 cell noCPT | DT40 TDP1 CPT
Cc1cccc(-n2c(CCc3ccccc3)nnc2SCC(=O)c2ccccc2)c1 | -4% | -6% | ? | 1% | 9.2µM* | 9.2µM*
COc1ccccc1C(=O)NCCn1cc(SCC(=O)Nc2nnc(C)s2)c2ccccc21 | 1% | -34% | 8% | -2% | -28% | ?
Cc1ccc(S(=O)(=O)c2cn(Cc3ccc(F)cc3)c3cc(F)c(F)cc3c2=O)cc1 | . | 8% | 0% | . | 1% | 0%
CC1(C)CC(=O)C2=C(C1)OC(N)=C(C#N)C2c1ccoc1 (stereo not drawn) | 2% | 1% | 1% | 3% | 13% | 1%
O=C(Nc1cccc(Cl)c1)c1cccc(Oc2ccc([N+](=O)[O-])cc2Cl)c1 | ? | -29% | 16µM* | ? | ? | ?
CC(Oc1ccccc1)C(=O)Nc1nc(-c2ccccn2)cs1 (stereo not drawn) | ? | -22% | -21% | -29% | 3.3µM* | 3.7µM*
CCOc1ccccc1CNC(=O)c1oc2c(c1C)-c1[nH]ncc1CC2 | . | -28% | 0% | . | 16µM* | 16µM*
Cn1c(=O)n(CCc2ccccc2)c(=O)c2c1nc1n2CCN1c1ccc(Cl)cc1 | . | 1% | -1% | . | -13% | -7%
O=C(NCc1ccccc1)/C(=C\c1ccc(F)cc1)NC(=O)c1ccco1 | 4% | 0% | 11% | -2% | -13% | 0%
CCOc1nc(Nc2ccc(OC)c(Cl)c2)nc(N2CCN(c3ccc(OC)cc3)CC2)n1 | -7% | -32% | ? | 0% | 23µM* | 18µM*
Cc1nn(CC(=O)NCCCN2CCCC2=O)c(C)c1[N+](=O)[O-] | -16% | -1% | 12% | -1% | -12% | -18%
O=C(Nc1nc2ccccc2n1CCN1CCCCC1)c1ccco1 | 13% | 11% | ? | 9% | ? | ?
C=CC[C@@H](Cc1ccc(F)cc1)C(=O)OC[C@@H]1CCCN1C(=O)[C@@H](CC=C)CC(=O)N(CCO)Cc1ccccc1 | ? | -20% | ? | ? | 15µM* | ?
Cc1ccc(C2NC(=O)c3n[nH]c(-c4cccs4)c32)cc1 (stereo not drawn) | . | -18% | -12% | . | 18µM* | ?
O=c1[nH]c(SCCc2ccccc2)nc2c1CCC2 | 4% | -6% | -5% | 1% | 7.3µM* | ?
Cc1cc(C)c(NC(=O)Cc2csc(C)n2)c(Cl)c1 | . | -2% | -20% | . | ? | ?
CCC(c1nnnn1Cc1ccc(OC)cc1)N1CCN(c2ccc(OC)cc2)CC1 (stereo not drawn) | -1% | 1% | -7% | 2% | -28% | 0%
